Reference: article PMC4336329 (PLoS ONE, 2015)
Screen size: about 310,000 compounds; about 2,200 (0.71%) showed an effect of 50% or more. Effects have a minus sign here. Many of the other results were omitted from the sample, so strong results are more common in it than they were.

Target: human ether-à-go-go-related gene (hERG) potassium channel (human, UniProt Q12809)
Experiment: primary screen, population patch clamp on CHO cells stably expressing hERG; higher = less effect of the substance

Chain of human ether-à-go-go-related gene (hERG) potassium channel (Q12809 whole entry, looked up): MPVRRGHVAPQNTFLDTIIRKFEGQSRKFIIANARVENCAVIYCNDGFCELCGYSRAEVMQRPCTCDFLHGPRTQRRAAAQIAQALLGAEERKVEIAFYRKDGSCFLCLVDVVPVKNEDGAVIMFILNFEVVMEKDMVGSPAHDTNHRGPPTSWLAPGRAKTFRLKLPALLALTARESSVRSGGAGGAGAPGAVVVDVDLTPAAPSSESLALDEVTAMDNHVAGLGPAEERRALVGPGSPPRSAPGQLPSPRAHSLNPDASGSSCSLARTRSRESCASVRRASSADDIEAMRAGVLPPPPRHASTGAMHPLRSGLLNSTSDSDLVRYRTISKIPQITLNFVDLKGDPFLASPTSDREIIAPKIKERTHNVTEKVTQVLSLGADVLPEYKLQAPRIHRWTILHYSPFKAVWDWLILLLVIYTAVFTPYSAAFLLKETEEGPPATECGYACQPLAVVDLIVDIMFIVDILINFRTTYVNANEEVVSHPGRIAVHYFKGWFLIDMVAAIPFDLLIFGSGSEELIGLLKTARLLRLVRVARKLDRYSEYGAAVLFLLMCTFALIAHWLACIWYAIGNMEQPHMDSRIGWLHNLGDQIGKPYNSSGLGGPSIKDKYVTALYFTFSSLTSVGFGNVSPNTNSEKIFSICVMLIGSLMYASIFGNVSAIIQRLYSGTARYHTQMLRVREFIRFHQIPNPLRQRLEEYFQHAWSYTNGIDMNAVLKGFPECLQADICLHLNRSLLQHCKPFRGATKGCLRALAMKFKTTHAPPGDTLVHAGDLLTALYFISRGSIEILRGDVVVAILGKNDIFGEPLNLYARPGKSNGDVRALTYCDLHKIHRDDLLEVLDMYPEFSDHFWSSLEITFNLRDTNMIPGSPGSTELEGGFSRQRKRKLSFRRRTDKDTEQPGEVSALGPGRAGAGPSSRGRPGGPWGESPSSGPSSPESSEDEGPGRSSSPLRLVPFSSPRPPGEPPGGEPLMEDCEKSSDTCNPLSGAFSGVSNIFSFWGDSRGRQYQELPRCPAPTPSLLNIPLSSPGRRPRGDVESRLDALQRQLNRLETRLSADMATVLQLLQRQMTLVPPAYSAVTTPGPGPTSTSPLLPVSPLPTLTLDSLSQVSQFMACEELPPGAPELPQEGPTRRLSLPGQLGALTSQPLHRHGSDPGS

**Q.** How did the “hERG current change (%, negative = inhibition) at 1uM” value turn out when O=C1C=C(c2ccc(-c3ccccc3)cc2)C[C@@H](c2ccc(Cl)cc2)C1 was run?
**A.** The value was 15.9%.

**Q.** How did the “hERG current change (%, negative = inhibition) at 1uM” value turn out when Cc1ccc(C)c(Oc2coc3cc(O)ccc3c2=O)c1 was run?
**A.** The value was 0.658%.

**Q.** CC(C)CCC(CCN1CCCC1)c1ccc2c(c1)OCO2.O=C(O)C(=O)O (stereo not shown) was tested. Which “hERG current change (%, negative = inhibition) at 1uM” value did it give?
**A.** The value was -83.3%.

**Q.** Which “hERG current change (%, negative = inhibition) at 1uM” value does the source give for COCCNC(=O)c1cccc(OC2CCN(Cc3ccc(OC(F)F)cc3)CC2)c1 here?
**A.** The value was -75.4%.

**Q.** For O=C(C[n+]1cn(C(F)F)c2ccccc21)c1ccc(OC(F)F)cc1.[Br-], which “hERG current change (%, negative = inhibition) at 1uM” value is on record?
**A.** The value was -53.7%.

**Q.** How did the “hERG current change (%, negative = inhibition) at 1uM” value turn out when O=C(c1cccc(C(F)(F)F)c1)N1CCN(CCc2ccccc2)CC1 was run?
**A.** Its value is 1.81%.

**Q.** O=C(c1ccc2c(c1)ncn2C1CCCCC1)N1CCC2(CC1)OCCO2 was tested. Which “hERG current change (%, negative = inhibition) at 1uM” value did it give?
**A.** The value was 0.618%.

**Q.** With CCC(=O)N1CCN(c2ccc(Cl)cc2NC(=O)c2cccc([N+](=O)[O-])c2)CC1 as the molecule, how does the “hERG current change (%, negative = inhibition) at 1uM” value read?
**A.** The value was -32%.

**Q.** For c1ccc(-c2nnc3sc(-c4csc5c4CCCC5)nn23)cc1, which “hERG current change (%, negative = inhibition) at 1uM” value is on record?
**A.** The value was 4.3%.

**Q.** CC(C)OC(=O)Cc1ccccc1 was tested. Which “hERG current change (%, negative = inhibition) at 1uM” value did it give?
**A.** Its value is 10.3%.

**Q.** How did the “hERG current change (%, negative = inhibition) at 1uM” value turn out when COCCCn1c(C(=O)N2CCOCC2)cc2c(=O)n3cccc(C)c3nc21 was run?
**A.** Its value is 1.75%.

**Q.** With CC1(C)Cc2cccc(OCC(=O)N3CCN(c4ccccc4)CC3)c2O1 as the molecule, how does the “hERG current change (%, negative = inhibition) at 1uM” value read?
**A.** Its value is -2.57%.

**Q.** How did the “hERG current change (%, negative = inhibition) at 1uM” value turn out when O=C(Nc1nc(-c2ccccc2)cs1)c1ccc(N2CCOCC2)c([N+](=O)[O-])c1 was run?
**A.** Its value is 31.6%.

**Q.** With Cc1sc(-c2ccccn2)nc1OC(=O)c1ccc(F)cc1F as the molecule, how does the “hERG current change (%, negative = inhibition) at 1uM” value read?
**A.** The value was 16.2%.

**Q.** How did the “hERG current change (%, negative = inhibition) at 1uM” value turn out when CC(=O)N(C(C)=O)S(=O)(=O)c1ccc(N=NN2CCCCC2)cc1 was run?
**A.** The value was 11.6%.

**Q.** With COc1ccc(C(=O)Nc2ccc(NC(C)=O)cc2)cc1S(=O)(=O)N1CCCC1 as the molecule, how does the “hERG current change (%, negative = inhibition) at 1uM” value read?
**A.** The value was 16.9%.

**Q.** With Cc1cccn2c(=O)c3cc(C(=O)NCc4ccco4)c(=N)n(C4CCCC4)c3nc12 as the molecule, how does the “hERG current change (%, negative = inhibition) at 1uM” value read?
**A.** The value was -85.5%.

**Q.** With COc1ccc([N+](=O)[O-])cc1NS(=O)(=O)c1ccc(Cl)c(C(=O)Nc2sc3c(c2C#N)CCCCC3)c1 as the molecule, how does the “hERG current change (%, negative = inhibition) at 1uM” value read?
**A.** The value was 17.4%.

**Q.** For OC(COC(c1ccccc1)c1ccccc1)CN1CCCCC1 (stereo not shown), which “hERG current change (%, negative = inhibition) at 1uM” value is on record?
**A.** Its value is -18.5%.

**Q.** Which “hERG current change (%, negative = inhibition) at 1uM” value does the source give for CCN(CC)CCCNC(=O)c1cn(CC)c2ccc(S(=O)(=O)N3CCc4ccccc4C3)cc2c1=O here?
**A.** The value was 1.94%.

**Q.** For Cc1cc(C)nc(-n2ncc3c2CC(C)CC3=O)n1 (stereo not shown), which “hERG current change (%, negative = inhibition) at 1uM” value is on record?
**A.** The value was 11.4%.

**Q.** With COc1cc(OC)cc(C(=O)N2CCN(C(=O)COc3ccc4ccccc4c3)CC2)c1 as the molecule, how does the “hERG current change (%, negative = inhibition) at 1uM” value read?
**A.** Its value is -4.51%.

**Q.** Which “hERG current change (%, negative = inhibition) at 1uM” value does the source give for COc1cc(C(=O)N[C@@H](C)C(=O)N2CCC3(CC2)NCCc2[nH]cnc23)cc(OC)c1OC here?
**A.** The value was 15.3%.

**Q.** CCCCCCCN1CCC(=O)N([C@H](CO)c2ccccc2)CC1 was tested. Which “hERG current change (%, negative = inhibition) at 1uM” value did it give?
**A.** The value was -25.8%.

**Q.** With O=C(NCc1ccccn1)c1ccc(OC2CCN(Cc3ccc(F)cc3F)CC2)cc1 as the molecule, how does the “hERG current change (%, negative = inhibition) at 1uM” value read?
**A.** Its value is 0.219%.
